The list is not random: actives were taken first. Their share in the collection is about 4.6%.
Epigenetic derep – Quantitative High-Throughput Screen for Regulators of Epigenetic Control | murine LDR cells, GFP reporter derepression, 30 h | Potency, µM (highest dose often 53.9 µM), usual class: activators | hit rate 0.2% among 280,000; active means well fitted activation curve with a large enough effect; further: nearly all actives have a fitted effect of over 60% in size
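In this reporter-derepression format, murine cells bearing a silenced integrated CMV-GFP locus incubate with test compound (30 h, 37 C), then are washed and imaged; fluorescent objects of 20–120 um count as induced cells.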
D1 PAM – Potentiators of Human D1 Dopamine Receptor: qHTS; HEK293 TREx D1 cells, calcium flux, dopamine EC20 potentiation; hit rate 0.036% among 360,000; potentiation, % at 10 µM; D(1A) dopamine receptor (Homo sapiens), P21728; in the data active means potentiation above about 30%
Target sequence (P21728 whole entry, looked up): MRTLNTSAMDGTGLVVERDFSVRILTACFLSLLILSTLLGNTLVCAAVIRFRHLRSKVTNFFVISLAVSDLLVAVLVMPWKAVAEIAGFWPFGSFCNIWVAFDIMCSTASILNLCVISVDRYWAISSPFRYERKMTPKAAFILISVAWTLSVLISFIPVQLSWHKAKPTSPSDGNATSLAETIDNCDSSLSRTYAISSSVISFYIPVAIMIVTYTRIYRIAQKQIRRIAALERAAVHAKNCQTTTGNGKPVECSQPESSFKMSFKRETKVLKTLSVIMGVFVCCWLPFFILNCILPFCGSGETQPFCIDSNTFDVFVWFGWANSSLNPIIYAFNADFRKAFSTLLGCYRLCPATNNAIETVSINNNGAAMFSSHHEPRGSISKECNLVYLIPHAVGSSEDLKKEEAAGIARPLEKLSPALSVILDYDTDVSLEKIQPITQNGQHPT
D1 agonist – Allosteric Agonists of the Human D1 Dopamine Receptor: qHTS. D(1A) dopamine receptor (Homo sapiens), P21728. HEK293 T-REx D1 cells, calcium flux, agonist mode. activation, % at 2 µM. hit rate 1% among 360,000. AID 504660, 2011
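Inducible HEK293 T-REx D1 cells, force-coupled to calcium signalling, were plated at 4000 cells/well with tetracycline and held overnight at 30 C. After no-wash calcium dye loading, compound-evoked calcium rise over 180 s flagged agonists.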
TRHR agonist – qHTS for Small Molecule Agonists and Allosteric Enhancers of Human TRH Receptor: Primary Screen for Agonists. TRHR cells, calcium flux fluo-8, FDSS agonist mode. Thyrotropin-releasing hormone receptor (Homo sapiens), P34981. hit rate 0.18% among 360,000. AID 493084, 2011. activation, % at 2 µM
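Agonist-mode FDSS calcium read (Ex 480/Em 530, 1 s cycles) in 1536-well TRHR cells with fluo-8 dye, after 10-cycle baseline and 23 nL compound addition; TRH at EC20 (10 nM final) added afterwards for the enhancer phase.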
TRHR PAM – qHTS for Small Molecule Agonists and Allosteric Enhancers of Human TRH Receptor: Primary Screen for Enhancers. Thyrotropin-releasing hormone receptor (Homo sapiens), P34981. TRHR cells, fluo-8 calcium fluorescence, EC20 TRH enhancement. enhancement, % at 2 µM. hit rate 0.66% among 360,000; in the data active means enhancement above about 30%
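Enhancer read-out: after compound pinning and an initial kinetic agonist-mode read, an EC20 of TRH (10 nM final) was injected and fluo-8 calcium signal (Ex 480/Em 530) followed at 1 s/cycle for 100 cycles in TRHR-expressing cells.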
D1 antagonist – Antagonist of Human D 1 Dopamine Receptor: qHTS. HEK293 TREx D1 cells, calcium flux, dopamine EC80; stronger effect = lower value. activity change, negative = inhibition, % at 10 µM. hit rate 3.2% among 360,000; in the data active means activity change below about -30%
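After overnight tetracycline induction at 30 C, force-coupled D1 HEK293 cells took up a no-wash calcium dye at room temperature. Compounds were added and monitored 180 s, and the response to EC80 dopamine was then recorded.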
Large screens that a line does not name were inactive; ! = a repeat was not active. Unless noted, no stated cut-off is given here; in the data, active means activation above about 30%; inactive means the rest.

COc1ccc(-c2cn3nc(N4CCC(C(=O)Nc5cccc(OC)c5)CC4)sc3n2)cc1	none
COc1ccc(C)cc1NC(=O)C(=O)NCC(c1cccnc1)N1CCc2ccccc21 (centres undefined)	none
COc1ccc(OCCSc2nc(C)c(Cc3ccccc3)c(=O)[nH]2)cc1	D1 antagonist -38.8!
CC(C)Oc1ccc(CCC(=O)NNC(=S)Nc2ccccc2)cc1	D1 antagonist -31
CCOc1ccc(-n2c(=O)c3c(C)c(C)sc3n(CC(=O)C(C)(C)C)c2=O)cc1	none
N#C/C(=C(/O)c1ccc2c(c1)OCO2)c1nc2cc(C(F)(F)F)ccc2s1	D1 antagonist -41 (no result: Epigenetic derep)
CCN(CC)c1ccc(NC(=O)C2CCN(c3nnc(-n4cccc4)s3)CC2)c(C)c1	D1 antagonist -37.7
O=C(NCc1ccccc1Br)c1ccc(-n2cnc3cccnc32)cc1	none
Cc1ccc(C)c(N2CCN(S(=O)(=O)c3cc(Br)cc4c3N(C(=O)C3CC3)CC4)CC2)c1	none
O=C(Nc1cc(Cl)ccc1-n1cncn1)c1ccc(Br)o1	none (no result: Epigenetic derep)
O=C(N1CCc2cc([S+](=O)([O-])N3CCN([S+](=O)([O-])c4c(F)cccc4F)CC3)ccc2C1)C(F)(F)F	none (no result: Epigenetic derep)
O=C(NCCc1ccccc1)c1nnc(Cc2cccc(F)c2)o1	D1 agonist 38
CCCCNC(=O)c1cc2c(=O)n3cccc(C)c3nc2n1C	none
CC(=O)N1N=C2/C(=C/c3ccccc3)CCCC2C1c1ccccc1 (centres undefined)	TRHR PAM 31
CCOC(=O)C1CCN(c2nc3ccccc3nc2C(C#N)C(=O)NCCc2ccccc2)CC1 (centres undefined)	D1 antagonist -30.5
Nc1ccc(C(=O)N2CCN(S(=O)(=O)c3ccc(Br)cc3)CC2)cc1[N+](=O)[O-]	D1 antagonist -49 (no result: Epigenetic derep)
CCCCN(C)C(=O)Cn1c(SCC(=O)Nc2ccc(C)c(C)c2)nc2ccccc21	none
CCOC(=O)c1[nH]c(C)c(CCC(=O)Nc2ccc(N(CC)CC)cc2C)c1C	none
C=CCc1ccc(OCC(O)CN2CCN(c3ccccc3)CC2)c(OC)c1 (centres undefined)	D1 antagonist -30.9 (no result: Epigenetic derep)
O=C(NCC(c1cccnc1)N1CCc2ccccc2C1)C(=O)Nc1ccc(F)cc1F (centres undefined)	none
Cc1ccc(C(=O)N[C@@H](C)CN2C3=NC[C@H](C(C)C)N3C[C@H]2Cc2ccc(O)cc2)cc1Br	D1 antagonist -57
Cc1ccc(C(CC(=O)c2ccc(Cl)cc2)C(=O)O)cc1 (centres undefined)	none
Cc1ccc(S(=O)(=O)N(Cc2ccccc2)c2ccccc2C(=O)NCc2cccnc2)cc1	D1 antagonist -38
Cc1nn(-c2ccc(F)cc2)c(-n2cccc2)c1C(=O)NCCCN1CCN(c2cccc(Cl)c2)CC1	D1 antagonist -33.0
Cc1ccc(-n2c(-c3nn(C)cc3Cl)n[nH]c2=S)cc1	TRHR PAM 31
CCN(CC)C(=O)c1sc2c(c1C)c(=O)n(-c1ccccc1)c(=O)n2CC(=O)N(CC)c1cccc(C)c1	none
COc1cccc2c1C(=O)c1c(O)c3c(c(O)c1C2=O)C[C@@](O)(C(C)=O)C[C@@H]3O[C@H]1C[C@H](N)[C@H](O)[C@H](C)O1	D1 agonist 44
COc1cccc(-c2nc(CS(=O)(=O)CC(=O)NCc3ccc(C)cc3)c(C)o2)c1	none
CCc1cc2c(c(CC)n1)CCC(=O)N2Cc1ccc(-c2ccccc2-c2nn[nH]n2)cc1	none (no result: D1 PAM, D1 agonist, TRHR agonist, TRHR PAM, D1 antagonist)
Cc1cccc(NC(=O)c2sc3nc4n(c(=O)c3c2C)N=C(c2ccc(F)cc2)CS4)c1C	none
Cc1nc2ccn(Cc3cccnc3)c(=O)c2cc1C(=O)NCc1ccc(Cl)cc1	none
Cc1ccccc1NCc1cccn1-c1nnc(N2CCC(C)CC2)s1	none
Cc1cc(C(F)(F)F)c(C#N)c(SCC(=O)Nc2nc3ccccc3s2)n1	D1 agonist 64
O=C(Nc1cc(Sc2ccccn2)cc([N+](=O)[O-])c1)c1cccc(Cl)c1	D1 antagonist -35.5
OCCN(CCO)CC(O)COc1ccc(C23CC4CC(CC(C4)C2)C3)cc1 (centres undefined)	D1 agonist 31.2
COc1cc(NC(=O)c2c(C)nn(-c3ccc(F)cc3)c2-n2cccc2)cc(OC)c1	TRHR agonist 41.6

Screening data as filed in PubChem BioAssay.
